Hit rate of the full screen: of about 140,000 compounds, about 220 (0.16%) were called active. Only a selection was taken, and actives are over-represented in it overall. Unmarked numbers belong to inactive results. Rule as the data show it: active = inhibition above about 50%; inactive = the rest.
These molecules were tested on YopH tyrosine phosphatase [Yersinia enterocolitica] (assay: YopH tyrosine phosphatase inhibitors, primary screen, biochemical, fluorescence Ex485/Em525 (AID 898)). Conditions: active compounds read high, concentration not given here.

Going from `COc1cc(/C=N/NC(=O)c2ccccc2)ccc1OS(=O)(=O)c1ccccc1` to `COc1ccc(C)cc1NC(=O)C(OC(=O)c1cccc(S(=O)(=O)N(C)c2ccccc2)c1)c1ccccc1` (stereo not drawn), the inhibition falls from -12.8% to -35.9%.

First: COC(=O)c1ccccc1NS(=O)(=O)c1ccc2[nH]c(=O)[nH]c2c1
Second: Cc1cc(C)cc(C(=O)NC(=S)Nc2ccc3[nH]c(=O)[nH]c3c2)c1
The inhibition of the first is lower: -13.2% for the first, -11.9% for the second.

First: Cc1cccc(CSc2ccc(-c3cccs3)nn2)c1
Second: COc1ccc(-n2c(C)cc(C(=O)CSc3nnc(-c4cccs4)o3)c2C)cc1
The inhibition of the first is higher: -8.04% for the first, -23.9% for the second.

Compared with `CC1(c2cccc([N+](=O)[O-])c2)CC(C)(C)N(C(=O)c2ccccc2)c2ccccc21` (stereo not drawn), `O=C(/C(=C/c1cccc(Cl)c1)c1nc2ccccc2[nH]1)c1ccccc1` is lower in inhibition: -13.3% for the first, -25% for the second.

Going from `O=C(NC(=S)Nc1cc(C(F)(F)F)ccc1N1CCOCC1)c1ccc(-c2cccc(Cl)c2)o1` to `COc1ccc(NC(=O)c2sc(N3CCOCC3)nc2-c2ccccc2)c(OC)c1`, the inhibition rises from -11.4% to -1.88%.

Going from `CCN(CC(=O)NC1CCS(=O)(=O)C1)S(=O)(=O)c1ccccc1` (stereo not drawn) to `Cc1ccc(S(=O)(=O)N2CCOCC2)cc1C(=O)NC(=S)N(Cc1ccccc1)C(C)C`, the inhibition rises from -27.4% to -13.5%.

Going from `O=c1cc(-c2ccccc2)[nH]c2cc(F)ccc12` to `O=C(O)CCS(=O)(=O)c1ccc(-c2ccccc2)cc1`, the inhibition falls from -25.5% to -26.8%.

First: COc1ccc2c(c1)CC[C@@H]1[C@@H]2CC[C@]2(C)C(=O)CC[C@@H]12
Second: Cc1ccc(OCc2nnc(SC3CCc4ccccc4C3=O)n2C)cc1 (stereo not drawn)
The inhibition of the first is lower: -40.8% for the first, -10.2% for the second.

Compared with `COC(=O)/C=C\C(=O)Nc1cccc([N+](=O)[O-])c1`, `CCc1ccc(NC(=O)C(C)OC(=O)/C=C/c2cccc([N+](=O)[O-])c2)cc1` (stereo not drawn) is higher in inhibition: -15.7% for the first, -14.1% for the second.

Compared with `Cc1ccc(NC(=O)Cn2cccc2C2=NC(c3ccccc3)CO2)c(C)c1` (stereo not drawn), `Cc1ccc(C)c(NC(=O)C(OC(=O)c2ccc(C)s2)c2ccccc2)c1` (stereo not drawn) is lower in inhibition: -4.93% for the first, -11.6% for the second.

Going from `Cc1ccc(S(=O)(=O)Nc2nc(C)cc(N/N=C/c3ccc(O)cc3)n2)cc1` to `Cc1ccc(C(C[N+](=O)[O-])c2c(C)cc3ccccn23)cc1` (stereo not drawn), the inhibition rises from -24.5% to -23.1%.

First: Cn1cnc(C(F)(F)F)c1-c1ccc([N+](=O)[O-])cc1
Second: CC(C)c1nccn1S(=O)(=O)c1cc([N+](=O)[O-])ccc1Cl
The inhibition of the first is lower: -26.6% for the first, -25.1% for the second.

Compared with `Cc1ccc(NC(=O)CN(C)Cc2ccc(F)cc2)c([N+](=O)[O-])c1`, `CCOc1ncccc1C(=O)N(C)CC(=O)Nc1ccc(F)cc1` is higher in inhibition: -24.9% for the first, -16.5% for the second.

Going from `Cc1ccccc1C(OCCN(C)C)C1CCCCC1` (stereo not drawn) to `Cc1ccc(N(C(=O)C(F)(F)F)C(C(=O)NC2CCCCC2)c2ccncc2)cc1C` (stereo not drawn), the inhibition rises from -18.4% to -8.07%.

Going from `N#Cc1ccc(C(=O)Nc2nc(-c3cccs3)c(C(=O)C(F)(F)F)s2)cc1` to `CC(C)C(=O)Nc1ccc(C(=O)NNC(=O)c2cccs2)cc1`, the inhibition falls from -10.1% to -18.7%.

First: NNc1nc2c(Cl)cccc2s1
Second: CC/C(=N\NC(=O)c1ccccc1Cl)c1ccc(Br)s1
The inhibition of the first is higher: -22% for the first, -30% for the second.

Compared with `Cc1cc(N2CCOCC2)nc(-c2ccc(Br)cc2)n1`, `O=C(COc1nc2ccccc2nc1N1CCOCC1)NCC(F)(F)F` is lower in inhibition: 5.67% for the first, -21.6% for the second.

Compared with `CCCCNC(=O)C1CCC(CNS(=O)(=O)c2ccc(NC(C)=O)cc2)CC1` (stereo not drawn), `COC(=O)NNC(=O)C1CCC(C)CC1` (stereo not drawn) is higher in inhibition: -25.8% for the first, -19.5% for the second.

First: COc1ccc(-c2cc(C(F)(F)F)nc(SCC(=O)Nc3ccc4c(c3)OCO4)n2)cc1OC
Second: COc1ccc(OC)c(C(=O)CSc2nnc(-c3cccs3)o2)c1
The inhibition of the first is lower: -21.2% for the first, -17.3% for the second.

Going from `Cc1cccc(N2C(=O)SC(SC(=Nc3ccccc3)Nc3ccccc3)C2=O)c1` (stereo not drawn) to `O=C(c1cccs1)n1nc(NCc2ccccc2)nc1NCc1ccccc1`, the inhibition falls from -18.8% to -28.9%.

Going from `Cc1ccc2c(c1)C1CN(C)CCC1N2C(=O)c1ccccc1NS(=O)(=O)c1ccc(F)cc1C` (stereo not drawn) to `CN1CCN(c2ccc(S(=O)(=O)N3CCCCC3)cc2NC(=O)Cc2ccccc2F)CC1`, the inhibition rises from -30.2% to -23.6%.

Compared with `Cc1nc2ccccc2n1CC(=O)N/N=C/c1cccs1`, `Cc1cc(SCC(=O)NCCN2C(=O)CSC2=O)nc2ccccc12` is higher in inhibition: -17.2% for the first, -4.76% for the second.

Going from `Cc1ccc(NC(=O)CCC(=O)N/N=C/c2ccco2)c(C)c1` to `CCC(C)(C(=O)Nc1ccccc1C)N(C(=O)CNC(C)=O)c1ccc(C)cc1` (stereo not drawn), the inhibition falls from -19.1% to -34.2%.

Going from `CCCNC(=O)OC[C@H]1O[C@H](CCO/N=C/[C@@H](NS(=O)(=O)c2ccc(C)cc2)[C@H](C)/C=C/CC(=O)OC)C=C[C@@H]1Oc1ccc(OC)cc1` to `COC(=O)c1sc(N)c(C(=O)OC)c1COC(=O)CNS(=O)(=O)c1ccc(C)cc1`, the inhibition falls from -21.3% to -21.7%.

Going from `CC(=O)c1ccc(NC(=S)NC(=O)CC(C)C)cc1` to `COC(=O)Cc1ccc(NC(=S)NCc2ccccc2)cc1`, the inhibition falls from -2.98% to -21.4%.

First: COc1cc(OC)cc(C(=O)N[C@H](C(=O)OCC(=O)NC(C)c2ccccc2)C(C)C)c1 (stereo partly drawn)
Second: CC(C)CNC(=O)COC(=O)c1ccccc1OCC(=O)Nc1ccc(Br)cc1
The inhibition of the first is lower: -27.4% for the first, -23.1% for the second.

Compared with `CCCCC(CC(C)O)c1n[nH]c(=S)n1-c1ccccc1` (stereo not drawn), `CC(C)Nc1nnc(SCC(=O)c2c[nH]c3ccccc23)s1` is lower in inhibition: -33.5% for the first, -37.7% for the second.

Compared with `CCCCCOc1ccc(/C=C/C(=O)NCCc2nc3ccccc3[nH]2)cc1OC`, `C=CCOc1ccc(/C=N/NC(=O)C(C)Sc2ccccn2)cc1OCC` (stereo not drawn) is higher in inhibition: -36.7% for the first, -28.1% for the second.

Compared with `C=CCNC(=S)NNC(=O)COc1c(Cl)cc(Cl)cc1Cl`, `O=C(NCCOc1ccccc1Cl)C(=O)Nc1ccccc1` is lower in inhibition: -25.1% for the first, -35.1% for the second.

First: O=C(Nc1nnc(SCc2ccccc2Cl)s1)c1cccc([N+](=O)[O-])c1
Second: COc1ccccc1-c1nnc(NC(=O)c2ccc3ncsc3c2)o1
The inhibition of the first is lower: -19.7% for the first, -9.55% for the second.

Going from `CCCCN=C1C([N+](=O)[O-])=CC=C2C1=NC1(CCCCC1)N2O` to `O=C(NCCC1=CCCCC1)c1ccc(Cl)c([N+](=O)[O-])c1`, the inhibition rises from -23.5% to -21.9%.

Going from `CN(C)c1ccnc2sc(C(=O)c3ccccc3)c(N)c12` to `O=C(NNC(=O)c1cc2c(s1)CCCC2)c1ccccc1`, the inhibition falls from 9.26% to -2.47%.

Going from `CCOC(=O)c1c(/N=C/c2cc(C)ccc2O)sc2c1CCC2` to `COc1cc(/C=N/NC(=O)CCc2n[nH]c(=O)[nH]c2=O)ccc1O`, the inhibition falls from -9.28% to -11.1%.

Compared with `CCNC(=S)N(CCc1c(C)[nH]c2ccc(C)cc12)Cc1ccco1`, `Cc1ccc2[nH]cc(CCCN3C(=O)c4ccccc4C3=O)c2c1` is lower in inhibition: -11.6% for the first, -23.7% for the second.

Going from `O=C(COC(=O)Cc1ccc(Br)cc1)Nc1c(F)c(F)c(F)c(F)c1F` to `CC(C)(C)c1ccc(NC(=O)COC(=O)CCc2nc3ccccc3c(=O)[nH]2)cc1`, the inhibition falls from -9.87% to -15.2%.

Compared with `CN(C)c1ccc(/C=N/N(Cc2ccccc2)c2ccccc2)cc1`, `O=C(OCc1ccc(Br)cc1)c1cccc(-c2nnc(-c3ccccc3)o2)c1` is higher in inhibition: -23.4% for the first, -11.6% for the second.

First: C=CCn1c(SCC(N)=O)nnc1-c1cc2c(s1)CCC(CC)C2 (stereo not drawn)
Second: CC1=C(C)CC(C(=O)NNC(=O)c2csc3c2CCC(C(C)(C)C)C3)C(C(=O)O)C1 (stereo not drawn)
The inhibition of the first is higher: -11% for the first, -33.4% for the second.

Compared with `COC1=CCC2([N+](=O)[O-])CN(CC(=O)O)CC1([N+](=O)[O-])C2` (stereo not drawn), `O=[N+]([O-])c1ccc(N/N=C2/CCCCC2c2ccccn2)c([N+](=O)[O-])c1` (stereo not drawn) is higher in inhibition: -24.9% for the first, -15.4% for the second.

Going from `O=C(COC(=O)/C=C/c1ccc(S(=O)(=O)N2CCCCCC2)cc1)NCc1ccccc1Cl` to `Cc1ccc(/C=C/C(=O)Nc2cc(S(=O)(=O)N3CCCCCC3)ccc2OCC(F)(F)F)o1`, the inhibition rises from -43.5% to 7.49%.

Compared with `O=C(CN1C(=O)/C(=C\c2ccc(C(F)(F)F)cc2)Sc2ccccc21)NCc1ccco1`, `O=C1NC(c2ccc(-c3ccccc3[N+](=O)[O-])o2)C(C(=O)c2ccc(Cl)cc2)C(O)(C(F)(F)F)N1` (stereo not drawn) is higher in inhibition: -14.7% for the first, -11.1% for the second.

First: C/C(=N\NC(=O)CCn1nc(C)cc1C)C(C)(C)C
Second: Cc1cccc(OCCNC(=S)NC(=O)c2cccnc2)c1
The inhibition of the first is higher: -8.98% for the first, -28.5% for the second.

First: Cc1ccc(N(C(=O)c2ccc(CN3CCOCC3)o2)C(C(=O)NCCC(C)C)c2cccs2)c(C)c1 (stereo not drawn)
Second: CCOc1ccc(Br)cc1S(=O)(=O)Nc1cccc(S(=O)(=O)N(CC)CC)c1
The inhibition of the first is higher: -6.18% for the first, -29.5% for the second.

Going from `CCCOc1ccc(NC(=O)C2OC3OC(C)(C)OC3C3OC(C)(C)OC23)cc1` (stereo not drawn) to `CCOc1ccc(Oc2nc(C)cc(OC)n2)nn1`, the inhibition rises from -26.3% to -16%.

With `Clc1ccc(C2=CSC3=Nc4cccc5cccc(c45)N23)cc1` the inhibition was 76.1% (active).
With `COc1ccc(-c2nnc(SCC(=O)c3cccs3)o2)c(OC)c1` the inhibition was 90.3% (active).
